# High-throughput results as filed in PubChem BioAssay.
# TEAD-YAP inh = TEAD-YAP interaction inhibition | AID 1259422 | HEK-TIYL cells, TEAD-Gal4/YAP UAS-luciferase luminescence | inhibition, % at 9.12 µM | 640,000 tested, 1.4% active; in the data active means inhibition above about 32%;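 further: 0% = median of test compound wells and 100% = reference inhibitor wells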
# MITF primary = blocks human microphthalmia-associated transcription factor | AlphaScreen MITF homodimerization, bead proximity signal | inhibition, % at 2.6 µM | 650,000 tested, 0.91% active; in the data active means inhibition above about 50%;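 further: 0% = vehicle wells with protein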
# FBW7 act = human FBW7 E3 ligase activation, primary screen; AlphaScreen FBW7–phospho-cyclin E peptide binding, activator screen; 650,000 tested, 0.13% active; Q969H0; normalized activity (activation), % at 26.1 µM; AID 1259310; in the data active means normalized activity above about 1.9%;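 further: purified mutant Fbw7 with reduced substrate affinity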
# GPR151 activ = human GPR151 activation | PathHunter beta-arrestin GPR151 cells, luminescence | Q8TDV0 | activation, % at 11.2 µM | 650,000 tested, 1% active; in the data active means activation above about 4.9%;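 further: 0% = median of compound wells and 100% = cells with positive control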
# GPR151 conf act = confirmation of human GPR151 activators. activation, % at 11.2 µM. AID 1508609. shares compounds with GPR151 activ. 6,700 tested, under 10 active. GPR151 PathHunter beta-arrestin cells, luminescence, 90 min; % of EA-reagent control over plate median;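 active means mean percent activation across replicates above the confirmation screen cutoff of 4.91%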
# GPR119 ag = GPR119 activation, counter-screen for GPR151 activators | shares compounds with GPR151 activ | AID 1508611 | 6,700 tested, 0.3% active | GPR119 PathHunter beta-arrestin cells, luminescence, 90 min; 0 = compound-well median, 100 = enzyme-acceptor control | activation, % at 11.2 µM;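 active means mean percent activation in the counterscreen above 29.09%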;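 further: counterscreen on off-target GPR119 to flag nonselective hits from the GPR151 activator screen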
# * hit, by the source's call; / = not tested or not shown. An excerpt weighted towards active compounds, which were near 3.5% of everything screened.
SMILES,TEAD-YAP inh,MITF primary,FBW7 act,GPR151 activ,GPR151 conf act,GPR119 ag
CCc1ccc(N(CC(=O)N2CCC(C(N)=O)CC2)S(C)(=O)=O)cc1,4,7,0,0,/,/
COc1cc2[nH]c(=S)nc(Nc3ccncc3)c2cc1OC,8,0,0,0,/,/
O=C(c1cc(-c2ccc(F)cc2)n[nH]1)N1CCn2c1nc1ccccc12,-29,1,0,1,/,/
Cc1nc(NCC2CC2)sc1-c1ccn(CCN2CCOCC2)n1,-5,-7,0,0,/,/
Cc1cc(/C=C2\C(=O)NC(=S)N(c3ccc(F)cc3)C2=O)c(C)n1C1CC1,-5,7,0,5.3*,-1,-3
Cc1ccc2cc(CN(CC3CCCO3)C(=O)C3CCC3)c3nnnn3c2c1 (stereo not drawn),12,4,0,8.4*,4,8
COc1ccccc1NC(=O)c1ccccc1NC(=O)c1ccccc1Cl,14,-1,0,-1,/,/
COC(=O)c1cc(-c2cccnc2)n[nH]1,4,-11,0,2,/,/
COCc1ccc(CN2CCCC(N(C)CCc3ccccc3)C2)o1 (stereo not drawn),-8,6,0,5.1*,-1,-6
COc1ccc(CCN(C)C2CCCN(Cc3c(C)nn(C)c3Cl)C2)cc1OC (stereo not drawn),9,12,0,5.9*,0,4
CCc1ccc(NC(=O)C(=O)NNC(=O)c2cccc(OC)c2)cc1,9,14,0,-1,/,/
Cc1cc2nc(C3CCCN3C(=O)CN3CCCCC3)[nH]c2cc1C (stereo not drawn),-3,7,0,0,/,/
COc1ccc(CNc2nc3ccccc3n2CCN2CCOCC2)cc1OC,-4,6,0,10.0*,0,4
COc1ccc(CCN(C)C2CCCN(Cc3ccncc3)C2)cc1OC (stereo not drawn),3,-14,0,9.1*,0,4
COc1cccc(-c2noc(/C=C/c3ccc(OC)c(OC)c3)n2)c1,-23,14,0,1,/,/
COCCn1c(=N)c(S(=O)(=O)c2ccccc2)cc2c(=O)n3cc(C)ccc3nc21,4,1,1,2,/,/
COc1ccc(/C=C/c2nc(-c3cccnc3)no2)cc1OC,-66,-2,0,8.7*,0,-15
COc1cccc(-c2nc(SCC(=O)O)c3c(=O)n(C)c(=O)n(C)c3n2)c1,7,18,0,12*,0,1
O=C(N=C1N=C2C=CC(Cl)=CN2Cc2ccccc21)c1ccco1,-43,6,0,-7,/,/
COc1ccccc1NC(=O)C1CC(=O)OC12CCOC(C)(C)C2 (stereo not drawn),-19,-4,0,6.5*,0,7
CC(=O)c1ccc(NC(=S)NC(=O)c2ccccc2F)cc1,-67,12,0,15*,0,5
Nc1nnc(Cn2nnc(-c3ccc(F)cc3)n2)s1,2,11,0,1,/,/
COc1ccc(/C(C)=N\NC(=O)COc2ccc(C)cc2[N+](=O)[O-])cc1OC,-3,1,0,7.4*,0,1
CCC(=O)N1CCc2nc3ccccn3c(=O)c2C1,-5,-5,0,-1,/,/
O=C(Cn1cc(C(=O)c2ccccc2)c(=O)c2ccccc21)Nc1ccc2c(c1)OCCO2,7,-5,0,6.6*,0,6
COc1ccccc1NNC(C)=O,7,3,0,0,/,/
Cc1ccc(-c2nc(-c3ccccc3)c(-c3ccc(C(=O)c4ccccc4)cc3)[nH]2)cc1,-6,-6,0,9.6*,1,20
O=C(Nc1cccc(S(=O)(=O)NCc2ccco2)c1)c1cc(F)c(F)c(F)c1F,8,-6,0,4.9*,0,4
CCN(CC)CCN(C)Cc1ccccc1Cl,6,46,0,0,/,/
